# Measured values: PubChem BioAssay (EPA / NIEHS)
# Activity calls are given as the source filed them. How the source made its calls: active means hit-call score of the fitted dose curve at least 0.9, where 1 is the maximum; inactive means score below 0.9.
# Biological target: Paired box protein Pax-6 (Homo sapiens) (UniProt P26367)
# Assay: ATG_Pax6_CIS: Attagene CIS-FACTORIAL HepG2 Assay for human Paired Box 6 (PAX6) (AID 2282956)
# Conditions: HepG2 CIS-FACTORIAL PAX6 reporter transcription, RNA readout; actives raise or lower the signal
# Protocol: ATG_CIS is a cell-based, multiplexed-readout assay that uses HepG2, a human liver cell line, with measurements taken at 24 hours after chemical dosing in a 24-well plate.ATG_Pax6_CIS is one of 52 assay component(s) measured or calculated from the ATG_CIS assay. It is designed to make measurements of mRNA induction, a form of inducible reporter, as detected with fluorescence intensity signals by Reverse transcription polymerase chain reaction (RT-PCR) and Capillary electrophoresis technology.Data from the assay component ATG_Pax6_CIS was analyzed into 1 assay endpoint. This assay endpoint, ATG_Pax6_CIS, was analyzed with bidirectional fitting relative to DMSO as the negative control and baseline of activity. Using a type of inducible reporter, measures of mRNA for gain or loss-of-signal activity can be used to understand the reporter gene at the transcription factor-level as they relate to the gene PAX6. Furthermore, this assay endpoint can be referred to as a primary readout, because this assay has produced multiple assay endpoints where this one serves a reporter gene function. To generalize the intended target to other relatable targets, this assay endpoint is annotated to the dna binding intended target family, where the subfamily is paired box protein.
# Human liver HepG2 cells are transiently transfected with multiple reporter transcription units (MRTUs) in 6-well plates using FuGene 6 reagent (Roche; 3 ml FuGene/1 mg DNA). The MRTU constructs are regulated by a cis-regulating element (promoter). […] A major difference between the CIS and TRANS system is that in CIS activities of endogenous TFs are measured, whereas the TRANS assay evaluates changes in activities of exogenous, chimeric NR-Gal4 proteins. […] At the end of 24 hour incubation, total RNA was isolated using TriZol reagent (Invitrogen). The isolated RNA is then reverse-transcribed using oligo(dT) primer and Mo-MLV reverse transcriptase (Invitrogen) with DNAse I (Ambion) treatment for 30 min. The one-tenth of the produced cDNA was amplified by PCR using Taq DNA polymerase (Invitrogen) and two reporter sequence-specific primers. The PCR products were fluorescently labeled by primer extension with 6-arboxyfluorescein (6-FAM) 5'-labeled reporter sequence-specific primer (2 min at 95 C, 20 s at 68 C and 10 min at 72 C) and these products were digested with 5U of HpaI (New England Biolabs) for 2h at 37 C. The fragments were purified using Qiaquick PCR columns (Qiagen), analyzed on an ABI 3130xL genetic analyzer (Applied Biosystems) with peak positions identified by using a set of X-rhodamine (ROX)-labeled MapMarker1000 molecular weight standards (BioVentures). The raw capillary electrophoresis data was processed using Attagraph software (Attagene).
# Paired box protein Pax-6 (Homo sapiens), sequence (P26367 whole entry, looked up): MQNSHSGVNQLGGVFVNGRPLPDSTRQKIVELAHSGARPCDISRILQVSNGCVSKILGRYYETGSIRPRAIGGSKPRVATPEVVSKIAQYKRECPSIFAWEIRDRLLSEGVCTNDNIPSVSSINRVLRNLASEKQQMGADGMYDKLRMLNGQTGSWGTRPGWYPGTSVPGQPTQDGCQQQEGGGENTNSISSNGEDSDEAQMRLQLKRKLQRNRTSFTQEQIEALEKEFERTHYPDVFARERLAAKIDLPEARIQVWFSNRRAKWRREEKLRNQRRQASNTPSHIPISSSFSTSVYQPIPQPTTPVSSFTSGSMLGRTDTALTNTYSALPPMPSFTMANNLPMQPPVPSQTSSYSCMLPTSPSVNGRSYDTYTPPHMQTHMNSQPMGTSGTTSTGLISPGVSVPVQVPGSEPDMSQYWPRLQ
Compound,outcome,AC50
CCCCCCOc1ccc(N)cc1,inactive,
O=C1CCCCC1C1CCCCC1 (stereo not given),inactive,
COC(=O)CC(C)CCC=C(C)C (stereo not given),inactive,
CCCCC1C(=O)N(c2ccccc2)N(c2ccccc2)C1=O,inactive,
COc1ccc(C(=O)/C(Br)=C\C(=O)O)cc1,,57.1 µM (active)
Cc1cc(=O)[nH]c(=O)[nH]1,inactive,
C=CC(=O)NC(C)(C)C,inactive,
C1CCSC1,inactive,
O=C1CCCN1C1CCCCC1,inactive,
Cc1c(C(=O)c2c[nH]n(C)c2=O)ccc(S(C)(=O)=O)c1C1=NOCC1,inactive,
O=C(O)CCCC(=O)O,inactive,
CCCCC(CC)COC(=O)/C=C/c1ccc(OC)cc1 (stereo not given),inactive,
Oc1ccc(/C=C/c2cc(O)cc(O)c2)cc1,inactive,
C=CC(=O)O[C@H]1C[C@@H]2CC[C@@]1(C)C2(C)C,inactive,
CCCCCCCCCCCC(=O)N(C)CC(=O)O,inactive,
Fc1ccc(Br)cc1,inactive,
Cc1cc(C)c(C=O)c(C)c1,inactive,
CC(c1cc(C(C)(C)C)cc(C(C)(C)C)c1O)c1cc(C(C)(C)C)cc(C(C)(C)C)c1O,inactive,
C=CCCCCCCCCO,inactive,
CC(C)(C)NC(=O)[C@H]1CC[C@H]2[C@@H]3CC[C@H]4NC(=O)C=C[C@]4(C)[C@H]3CC[C@]12C,inactive,

Compound,outcome,AC50
Nc1ccnc(=O)[nH]1,inactive,
CCOC(=O)CC(=O)c1ccccc1,inactive,
O=C(O)CC(C(=O)O)S(=O)(=O)O (stereo not given),inactive,
C=Cc1cccc(C)c1,inactive,
Oc1ccc(-c2ccccc2)c(Cl)c1,inactive,
CC(CC=O)CC(C)(C)C (stereo not given),inactive,
CCC(C)c1ccccc1 (stereo not given),inactive,
CC(=O)/C=C/C1C(C)=CCCC1(C)C (stereo not given),inactive,
CCOC(=O)OC(=O)OCC,inactive,
CCCCC(CC)COS(=O)(=O)O (stereo not given),inactive,
CC1=CC=C(C(C)C)CC1,inactive,
CCCCCCCCCC[N+](C)(CCCCCCCCCC)CCC[Si](OC)(OC)OC,inactive,
CCN1CCCC1=O,inactive,
CCCCCCCOC(=O)c1ccc(O)cc1,inactive,
O=c1c(O)c(-c2ccc(O)cc2O)oc2cc(O)cc(O)c12,inactive,
CCCCCC1=CCCC1=O,inactive,
[Cl][Sc]([Cl])[Cl],inactive,
CCCCC/C=C\C/C=C\CCCCCCCC(=O)O,,133 µM (active)
CCCCCCCCCCCC(=O)OCC,inactive,
CC(C)(C)C1CCC(=O)CC1,inactive,
